D2 ag-1: D2 dopamine receptor (human) agonism | 340,000 tested, 0.53% active | HEK293 T-REx D2 cells, calcium flux agonist mode | activation, % at 2 µM;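 active = activation over 3 SD above normal in the single-dose calcium agonist read, cut at about 30% in these data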; note: 0% is about no effect
Target sequence (P14416 whole entry, looked up): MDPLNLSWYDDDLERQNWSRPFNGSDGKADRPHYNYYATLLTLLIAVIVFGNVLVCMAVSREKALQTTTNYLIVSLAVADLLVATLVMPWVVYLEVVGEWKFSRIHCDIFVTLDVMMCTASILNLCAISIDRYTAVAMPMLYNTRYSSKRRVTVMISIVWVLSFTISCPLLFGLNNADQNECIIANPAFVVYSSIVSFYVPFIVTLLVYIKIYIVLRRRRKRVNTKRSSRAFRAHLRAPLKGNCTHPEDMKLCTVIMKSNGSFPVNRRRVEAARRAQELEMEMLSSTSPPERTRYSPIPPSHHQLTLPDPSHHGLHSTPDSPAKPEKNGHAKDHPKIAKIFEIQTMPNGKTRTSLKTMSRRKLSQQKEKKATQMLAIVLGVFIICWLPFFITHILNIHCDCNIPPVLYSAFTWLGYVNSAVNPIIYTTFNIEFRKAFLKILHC
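Agonism is scored from calcium flux in a force-coupled, inducible HEK293 cell line expressing D2, read kinetically for 180 s after compound addition against dopamine controls.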
D2 antagonist: antagonists of human D2 dopamine receptor; P14416; HEK293 TREx D2 cells, calcium flux, dopamine EC80; inhibition, % at 10 µM; 340,000 tested, 2% active; AID 485344; in the data active = inhibition above about 30%; inactive = below that, where a call was filed; note: 0% is about no effect
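HEK293 T-REx D2 cells, tet-induced, calcium dye no-wash. Cpd pintool add, 180 s kinetic, then EC80 DA, 180 s kinetic. Ca flux read.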
D2 PAM-1: potentiates the human D2 dopamine receptor allosterically; potentiation, % (test concentration not listed); P14416; DiscoveRx D2 beta-arrestin cells, luminescence, 90 min; 100% = 57 uM dopamine signal; AID 624464; 360,000 tested, 0.23% active; in the data active = potentiation above about 50%
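D2 cells co-treated with compound plus 50 nM dopamine (EC20) for 90 min at 37 deg C to detect potentiation. Beta-arrestin recruitment was read as enzyme-fragment luminescence after 1 h at ambient temperature. Full response was set by 57 uM dopamine.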
D2 ag-2: agonists of human D2 dopamine receptor (beta-arrestin); DiscoveRx PathHunter D2 beta-arrestin, luminescence, 90 min; 100% = 57 uM dopamine signal; activation, % (no concentration beside the values); 360,000 tested, 0.084% active; in the data active = activation above about 40%
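DiscoveRx PathHunter D2 beta-arrestin cells (2,100/well) attached overnight, then compound-stimulated 90 min at 37 C in HBSS/10 mM HEPES/0.1% Tween-20 buffer; beta-galactosidase complementation read by luminescence after 1 h at ambient temperature. Dopamine 57 uM final (EC100) as control.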
D2 PAM-2: D2 dopamine receptor (human) potentiation; HEK293 T-REx D2, calcium flux, EC20 dopamine potentiation; potentiation, % at 10 µM; AID 485347; 340,000 tested, 0.34% active;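 active = potentiation over 3 SD above the plate norm, cut at about 30% in these data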; note: 0% is about no effect
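Potentiation of an EC20 dopamine calcium response is measured in a force-coupled, tetracycline-inducible Hek293 Trex D2 line. Compound-only kinetic reads over 180 s flag agonists before dopamine addition.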
* = called active by the depositor; · = not tested or not shown; ! = not active in a repeat. Rows were chosen to be rich in hits. Some 2.4% of all compounds tested hit in one or more screens of this group.

SMILES	D2 ag-1	D2 antagonist	D2 PAM-1	D2 ag-2	D2 PAM-2
CCOc1ccc(CCNC(=O)CCCc2nnc3n(CC)c(=O)c4sccc4n23)cc1	-0.2	·	·	·	2.3
Cc1cc(-n2c(C)nc3ccccc3c2=O)ccc1NC(=O)c1cccc([N+](=O)[O-])c1C	-5.4	·	·	·	19.5
Cc1ccccc1NC(=O)C1CCN(S(=O)(=O)c2cccc3nonc23)CC1	-2.3	4.6	0.3	-3.5	44.0*!
COc1ccccc1CCC(=O)OCC(=O)Nc1cc(S(=O)(=O)N2CCOCC2)ccc1C	1.7	33.0*	-23.2	-3.2	-5.6
CCOC(=O)c1cc(C)n(CC2CCC(C(=O)Nc3cccc(C(C)=O)c3)CC2)c1C (configuration not stated)	0.1	·	·	·	-0.7

Source: PubChem BioAssay (National Center for Advancing Translational Sciences (NCATS))
